Results as given in ChEMBL document CHEMBL3988442, “University of Dundee, Small-Polar-MMV Screening Library” (2021).
The whole screen tested about 85,000 compounds, of which about 440 (0.52%) showed an effect of 50% or more. The sample as a whole holds a higher share of strong results than the screen did.

Experiment: In vitro enzyme assay to detect hydrolysis of chlorophenol red-beta-D-[…] directly proportional to the number of Toxoplasma stably expressing beta-galactosidase
Assay type: functional, organism-based, Toxoplasma gondii
Set-up: scale not given: in the data most compounds retested in dose-response had high values

| SMILES | Percent Effect (50 µM) [%] | Percent Effect (10 µM) [%] |
| --- | --- | --- |
| Oc1ccccc1CN1CCCCCC1c1cccs1 (stereo not given) | – | 10.91 |
| Cc1cnc(CN2CC3(CCOC3)CCC2=O)cn1 (stereo not given) | -2.648 | – |
| CCCc1nc(N2CCCC(C)C2)c2c(n1)c(C)nn2CC (stereo not given) | – | 19 |
| CC(C)COC1CCN(S(=O)(=O)Cc2cccc(F)c2)CC1 | – | 8.24 |
| O=C(NC1CN(c2ccc(C(F)(F)F)cn2)C1)C1CC1 | -14.77 | – |
| O=S1(=O)CCC(NC2CCNCC2)C1 (stereo not given) | 0.6188 | – |
| COCCn1cncc1CN1CCCC(C)(c2ccccc2)C1 (stereo not given) | – | 0.6483 |
| O=C(Nc1ccccn1)N1CCCN(C2CC2)CC1 | 3.024 | – |
| Cc1nnc2n1N=C(c1cccs1)CS2 | -17.29 | – |
| CC(C)(C)c1cn2c(n1)C(CNCc1ccccn1)CCC2 (stereo not given) | – | 84.2 |
| O=C1NCCN1CCNc1cc(C2CC(O)C2)ncn1 (stereo not given) | 17.22 | – |
| Cc1cc(C(=O)N(C)Cc2ccncc2C)[nH]n1 | -2.921 | – |
| CCc1cnc(CNC(=O)NCc2cnn(C)c2)s1 | -4.497 | – |
| NC1CCN(c2ccc(C(F)(F)F)cn2)CC1 | 7.702 | – |
| CC(C)c1cc(NC(=O)c2ccc([S+]([O-])C(C)C)cc2)[nH]n1 (stereo not given) | – | 54.78 |
| CN(Cc1cnccn1)C(=O)c1ccc(CSc2nnc[nH]2)o1 | – | -8.183 |
| Cc1cccc(OCC(=O)NCC2CCNCC2)c1 | -0.8091 | – |
| CCOC(CNC(=O)c1ccnn1C)c1ccccc1 (stereo not given) | -0.4622 | – |
| COc1ccc(C(=O)N2CCC(Oc3cccc(C)c3)(C(=O)O)CC2)o1 | – | -1.229 |
| COc1ccc(CS(=O)(=O)CC(=O)NCC2CC2)cc1F | – | 4.977 |
| Cc1nc(N2C[C@@H](CN3CCCCC3)[C@@H](CO)C2)c2sccc2n1 | – | -8.225 |
| CCN1CCCN(C(=O)c2ccccc2COC)CC1 | 3.121 | – |
| CN(C)S(=O)(=O)c1ccc(-c2nc(C#N)c(NC3CC3)o2)o1 | – | -1.829 |
| O=C(c1ccc(-c2ccc(O)nc2)s1)N1CCCCCC1 | – | 59.06 |
| Cc1c(NC(=O)c2ccc(Br)cc2)c(C(=O)N(C)C)nn1C | – | 46.94 |

| SMILES | Percent Effect (50 µM) [%] | Percent Effect (10 µM) [%] |
| --- | --- | --- |
| Cc1occc1-c1nc(-c2cccc(CN3CCOCC3)c2)no1 | – | 55.09 |
| CCN(Cc1nonc1C)C(=O)Cn1nc(C(F)(F)F)cc1C | – | 32.79 |
| CN(Cc1noc(C2CC2)n1)C1CCN(Cc2ccccc2C#N)C1 (stereo not given) | – | 2.644 |
| CC(C)NC(C1CCNCC1)[C@H]1C[C@H](O)C1 (stereo not given in full) | 23.17 | – |
| Cc1nc2cc(C3CCN(Cc4cccc(F)c4F)C3)nn2c(O)c1C.O=C(O)CC(O)(CC(=O)O)C(=O)O (stereo not given) | – | 49.65 |
| CC(N)C(=O)N(C)C1CCOCC1 (stereo not given) | -25.47 | – |
| COCCNC(=O)CCC1CCN(CCCSC)CC1 | 11.51 | – |
| Cn1cccc1C(=O)N1C[C@@H](OCc2cccnc2)[C@H]2OCCC[C@H]21 | – | 1.724 |
| COc1ccc(C(=O)NCCCOC(C)c2ccccc2)c(OC)c1 (stereo not given) | – | 61.13 |
| CCCc1cc(=O)[nH]c(-n2nc(C3CC3)cc2N)n1 | – | 94.33 |
| NC(=O)NCC1CCCN1 (stereo not given) | 26.88 | – |
| Cl.NCCC(=O)Nc1ccc(-c2ccccc2)cc1 | – | 10.41 |
| CC(C)C(=O)Nc1cc(C(C)(C)C)nn1-c1ccccn1 | – | -3.105 |
| Cc1ncc(CN(C)CCO)c2cc(C(=O)c3ccc(Br)cc3)oc12.Cl | – | 15.47 |
| O=C(c1cc(-c2cccs2)cs1)N1CCSCC1 | – | -31.67 |
| CC(C)(CNC(=O)c1c[nH]nn1)c1cccc(F)c1 | -9.623 | – |
| CCc1cccc(OCC(=O)N2CCCC(n3cncn3)C2)c1 (stereo not given) | – | 61.63 |
| CCCn1c(N2CCCC2)nc2c(C)nn(C)c2c1=O | – | 74.14 |
| CSc1cccc(F)c1CN | 2.771 | – |
| OC1CCN(c2ccnc(NCCN3CCc4ccccc4C3)n2)C1 (stereo not given) | – | -7.659 |
| Cc1cc(C)n(CC(=O)NCCc2ccc[nH]2)n1 | -10.28 | – |
| CS(=O)(=O)Nc1nn(Cc2ccc(F)cc2)cc1Br | – | 62.42 |
| Cc1nc(C2(O)CCCNCC2)sc1CCOc1ccc(Cl)cc1.Cl (stereo not given) | – | 66.18 |
| CCS(=O)(=O)N1CCOCC2(CCN(c3ccccn3)C2)C1.O=C(O)C(F)(F)F (stereo not given) | – | -1.246 |
| CC(C)=CCN1CCN(CCO)CC1CCO (stereo not given) | 22.16 | – |

| SMILES | Percent Effect (50 µM) [%] | Percent Effect (10 µM) [%] |
| --- | --- | --- |
| C[C@@H]1CNC[C@H]1C(N)=O | -3.858 | – |
| CCc1noc(CC)c1CNC(=O)Nc1cccc([S+](C)[O-])c1 (stereo not given) | – | 5.882 |
| c1cncc(C2=NOC3(CCN(Cc4c[nH]c5ccccc45)CC3)C2)c1 | – | 26.44 |
| CNCc1ccc(N)nc1 | 63.11 | – |
| COc1cc2cc(C(=O)NC(C)C(=O)O)n(C)c2c(OC)c1OC (stereo not given) | – | 17.43 |
| CCN(Cc1cccc(F)c1)C1CCS(=O)(=O)C1 (stereo not given) | -4.951 | – |
| O=C(NC1CCNC1)C1CCC1 (stereo not given) | 7.426 | – |
| COc1ccc(C2CCCN2c2ccnc(C)c2Cl)c(OC)c1 (stereo not given) | – | 50.91 |
| CCCc1nc(C)cc(NCCO)n1 | 22.28 | – |
| CCCN1CCC(Cc2noc(C3CCNC3)n2)CC1 (stereo not given) | 2.055 | – |
| Cc1ccc(CN2Cc3nnn(C)c3C(COCc3ccccc3)C2)s1.O=C(O)C(F)(F)F (stereo not given) | – | 57.56 |
| O=C(NCc1csc(N2CCCC2)n1)C1CNCCO1 (stereo not given) | 26.16 | – |
| COCCOCCCNC(=O)c1cn2cc(C)nc2s1 | 5.507 | – |
| Cn1nc(CNC(=O)C2CC2)cc1C1CC1 | – | -6.984 |
| O=C(COc1ccc2c(c1)OCO2)NCc1ccco1 | – | -39.93 |
| CCCc1nc2c(c(C)c(C)n2Cc2ccccn2)c(N)c1CC | – | 74.72 |
| Cc1cscc1C(=O)NCCc1cncn1C | -7.221 | – |
| Cc1cc2[nH]c(=O)c(=O)[nH]c2cc1S(=O)(=O)NC1CCCCC1 | – | 9.258 |
| CSCC(CCO)NC(=O)c1cccc(F)c1Cl (stereo not given) | – | -17.37 |
| CC(C)Cc1cc(C(=O)N(C)Cc2cnccn2)on1 | 13.67 | – |
| CCCOC(C)C(=O)NCCc1noc(CO)n1 (stereo not given) | -15.52 | – |
| Cc1nccn1CCNc1cc(C2CC(O)C2)ncn1 (stereo not given) | 47.03 | – |
| O=C(N[C@@H]1CNC[C@H]1CO)C1CCC1 | -0.2309 | – |
| CN(C(=O)CC(N)c1ccccc1)c1cccc(F)c1 (stereo not given) | 3.1 | – |
| O=C(O)C(F)(F)F.O=C([C@H]1CN(Cc2ccc(F)cc2)C[C@H]2OCC[C@@H]12)N1CCCO1 | – | 0.4926 |
